# From PubChem BioAssay AID1273 (Columbia University Molecular Screening Center, 2008)
# About 1,200 (0.92%) of roughly 130,000 compounds were called active.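 How the source made its calls: active means inhibition above the mean plus 3 SD, with well images judged a real hit on visual review (cut at about 60% in these data, passing the limit was not always enough); inconclusive means inhibition over the cutoff but images rejected on review; inactive means inhibition not above the cutoff.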 What follows is part of a selection rich in actives, with near analogues and random picks from the rest.
# Test: inhibitors of insulin promoter-driven GFP, primary screen, imaging, TRM-6 cells (human fetal islet line), eGFP reporter, cell count (AID 1273;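 on normalized cell count: cells exposed to compound for 48 h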)
# Conditions: at 2 µM, reporter expression induced with tamoxifen; inhibition: stronger effect = higher value; normalized cell count: measured here: cell count, toxicity
Compound,inhibition,normalized cell count [%]
CCOC(=O)c1cc(C)sc1NC(=O)C1CCC1,87.5% (active),161
Clc1ccc(-c2csc(-c3ccncc3)n2)cc1,-16.7% (inactive),49.8
O=C(CC1C(=O)NCCN1Cc1ccc(-c2ccccc2)cc1)NCc1ccncc1 (stereo unspecified),0% (inactive),65.4
Cc1cccc(N2CC(C)Cn3c2nc2c3c(=O)n(CC(=O)OCc3ccccc3)c(=O)n2C)c1 (stereo unspecified),87.5% (active),63.7
CCCCOC(=O)Nc1nccs1,93.8% (active),53.2
COc1cc(NC(=O)COC(=O)c2cnc(C)cn2)c(C)cc1[N+](=O)[O-],27.3% (inactive),90.4
Cc1ccc2nc(Nc3ncc4c(n3)CC(C)(C)CC4=O)nc(C)c2c1,-25% (inactive),96.8
Cc1ccc(NC(=O)CSc2nnc(-c3cnccn3)n2Cc2ccco2)cc1C,-21.6% (inactive),100
O=Cc1ccc(OCc2cn3ccccc3n2)cc1,36.4% (inactive),194
Cc1nc2ccccc2c(-c2ccccc2)c1C(=O)c1ccccc1,27.5% (inactive),64.5
CN(C)CCNC(=O)/C(=C/c1cccc([N+](=O)[O-])c1)NC(=O)c1ccccc1,-14.3% (inactive),101
CCOC(=O)c1nnn(-c2nonc2-n2cccc2)c1CN1CCC(C(=O)OCC)CC1,13.9% (inactive),99.3
Cc1ccc(N(C(=O)c2ccc(CN3CCOCC3)o2)C(C(=O)NCCC(C)C)c2cccs2)c(C)c1 (stereo unspecified),8.11% (inactive),114
Cc1ccccc1NC(=O)Cc1nnc(SCC(=O)N2CCN(c3ccccc3)CC2)n1C,18.2% (inactive),112
CC(Sc1nnnn1C)C(=O)NC(=O)NC1CCCCC1 (stereo unspecified),36.4% (inactive),91.5
COC(=O)CC1=NN(c2ccccc2)C(=O)C1,0% (inactive),102
Cc1ccc(NC(=O)CCN2CCc3ccccc3C2)cc1,28.6% (inactive),64.3
COCCNC(=O)NC(=O)COC(=O)C1(c2ccc(Cl)cc2)CC1,38.9% (inactive),75.1
O=C(CNCc1ccc(Cl)cc1)Nc1cccc(C(=O)O)c1,38.5% (inactive),79.9
S=C(NCc1cccnc1)Nc1ccc(Cl)cc1Cl,-31.6% (inactive),122
Cc1cccc(C)c1NC(=O)C1(N(C(=O)c2ccccn2)c2ccc(O)cc2)CCCCC1,6.67% (inactive),38.5
O=CN1CCN(C2CC(=O)N(c3ccc4c(c3)OCO4)C2=O)CC1 (stereo unspecified),20.9% (inactive),129
CCCOc1ccc(NC(=O)C2CCCNC2=O)cc1 (stereo unspecified),5.71% (inactive),82.1
O=[N+]([O-])c1ccc(N2CCN(S(=O)(=O)c3ccc4ccccc4c3)CC2)cc1NCc1ccco1,-18.5% (inactive),121
Cc1cnc(C(=O)OCC(=O)Nc2ccc(Cl)cc2Cl)cn1,81.5% (active),20
CC(=O)c1ccc(N2CCN(S(=O)(=O)c3c(C)[nH]c(=O)[nH]c3=O)CC2)cc1,-10% (inactive),114
CCCN(C(=O)CSc1nnnn1C)c1c(N)n(Cc2ccccc2)c(=O)[nH]c1=O,-90.9% (inactive),30.3

Compound,inhibition,normalized cell count [%]
CCN(CC)CCn1c2ccc(Cl)cc2c2nc(C)sc21,46.1% (inactive),78.6
Cc1ccc(N(C(=O)Cc2cccs2)C2C=CS(=O)(=O)C2)cc1Cl (stereo unspecified),15% (inactive),128
CN(C)CCNC(=O)C(C(=O)c1ccccc1)n1ccccc1=O (stereo unspecified),86.7% (active),49.3
O=[N+]([O-])c1ccc(N2CCN(c3ccc(O)cc3)CC2)c(Cl)c1,86.7% (active),135
C=C(Br)Cn1c(CCCC)nc2ccccc21,85.7% (active),72.7
Cc1cc(C)c2c(n1)nn1c(N3CCN(c4cccc(Cl)c4)CC3)cc(C)nc21,-82.8% (inactive),99.8
Cc1ccc(C(=O)/C=C/c2c(C)nn(-c3ccccc3)c2Cl)cc1,-16.7% (inactive),102
O=C(CCN1C(=O)c2ccncc2C1=O)Nc1cc(F)ccc1F,25% (inactive),92
COC(=O)NNC1=CC(=O)CC(C)(C)C1,-26.7% (inactive),74.6
Cc1ccc(CC(=O)Nc2cccc(C#N)c2)cc1,-16.7% (inactive),153
Cc1cc2nnc(SCC(=O)N3CCN(c4ccccc4)CC3)n2c(N)n1,74.3% (active),82.1
O=C(O)CSCC(=O)Nc1ccc(C(F)(F)F)cc1,29.4% (inactive),92.1
Cc1nn(-c2ccc([N+](=O)[O-])cc2)c(N)c1-c1ccccc1,25% (inactive),95.4
COc1ccc([N+](=O)[O-])cc1NC(=O)COC(=O)/C=C/c1ccco1,-14.3% (inactive),128
COc1ccc(OC)c(NC(=O)CCN2CCC(C)CC2)c1,34.2% (inactive),86.9
Cc1ccc(CNC(=O)C2CCCN2C(=O)NCc2ccccc2)cc1 (stereo unspecified),59% (inactive),73.5
CCOC(=O)c1ccc(NC(=O)C2CC(=O)Nc3nc4ccccc4n32)cc1 (stereo unspecified),-36.4% (inactive),131
C/C(=N\NC(=O)C(N)=O)c1ccc2c(c1)OCCO2,-41.2% (inactive),156
CCSc1ccccc1C(=O)Nc1ccc2c(c1)OCO2,-63.2% (inactive),84.3
C#CCOCCOCCOCCNc1nc(N2CCN(C(=O)[C@H](C(C)C)n3cc(CCO)nn3)CC2)nc(N2CCN(C(=O)[C@H]([C@@H](C)CC)n3cc(CCCN=C(N)N)nn3)CC2)n1,70% (active),95.3
N/C(=N\OC(=O)COc1ccc([N+](=O)[O-])cc1)c1ccc(Br)cc1,-81.2% (inactive),113
O=C(O)C1C2CC2CN1C(=O)c1ccc(Cl)cc1Cl (stereo unspecified),-5.56% (inactive),121
Cc1nn(-c2ccccc2)c(C)c1/C=C/C(=O)OC(C)C(N)=O (stereo unspecified),68.8% (active),181
Cc1cc(NC(=O)CSc2nc3ccccc3n2CC(C)C)no1,-41.7% (inactive),96.4
Cn1cc([N+](=O)[O-])c(C(=O)Nc2cnn(Cc3ccc(F)cc3)c2)n1,69.2% (active),112
O=c1c([N+](=O)[O-])cc(C(F)(F)F)cn1Cc1cccc(Cl)c1,-10.7% (inactive),66.7
